DT40 TDP1 no CPT: qHTS for Inhibitors of human tyrosyl-DNA phosphodiesterase 1 (TDP1): qHTS in cells in absence of CPT; DT40 Tdp1-/- hTDP1 cells, no CPT, ATP luminescence, 48 h; Potency, µM (top dose mostly 46.2 µM), for inactives: at the top dose activity change, negative = growth inhibition, most hits filed as inhibitors; actives 15% (n = 420,000); AID 686978, 2013; also: potency is read from the fitted curve at half-maximal effect; % is scaled to controls: 0 for no effect and ±100 for the full control effect; nearly all actives have a fitted effect of over 55% in size
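Chicken DT40 Tdp1-/- cells stably complemented with human TDP1 were seeded at 400 cells/well with DMSO in place of 20 nM camptothecin. After compound pinning, cells grew at least 48 hr at 37 °C; viability read by CellTiter-Glo luminescence.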
DT40 TDP1 CPT: growth inhibition of DT40 Tdp1-/-;hTDP1 cells with camptothecin (screen for TDP1 inhibitors); actives 12% (n = 420,000); chicken DT40 Tdp1-/-;hTDP1 cells + 20 nM CPT, ATP luminescence, 48 h; Potency, µM (highest dose often 46.2 µM), inactives show top-dose activity change, negative = growth inhibition, most hits filed as inhibitors; also: potency is read from the fitted curve at half-maximal effect; % is scaled to controls: 0 for no effect and ±100 for the full control effect; nearly all actives have a fitted effect of over 55% in size
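Cell growth measured by CellTiter-Glo luminescence after a minimum 48 h, 37 C compound exposure with 20 nM CPT in Tdp1-knockout DT40 cells stably expressing hTDP1, seeded 400/well; qHTS titration format.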
IL-1B inflam inh: inflammasome signaling inhibition, IL-1 beta readout. THP-1 LPS/ATP IL-1B secretion, AlphaLISA, 16 h; hits give low values. activity change, % at 57.5 µM. AID 743279. actives 4.7% (n = 360,000); in the data active = activity change below about -50%; inconclusive = mostly about -30% to -49%; also: % is scaled to controls: 0 for no effect and ±100 for the full control effect
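THP-1 cells pretreated 1 hr with compounds (up to 57.5 uM final), then stimulated with LPS (250 ng/mL final) plus ATP (1.25 mM final); secreted IL-1B measured by AlphaLISA after 16 hr, decreased signal indicating inhibition.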
TGFb inhibitor: inhibitors of TGF-b signaling. HepG2 CAGA-GFP TGF-b/SMAD3 reporter, GFP fluorescence, 18 h; TGF-beta stimulated, 500 pg/mL final. Potency, µM (highest dose often 46.1 µM), without a hit: top-dose activity, negative = inhibition, actives largely listed as inhibitors. actives 1.2% (n = 410,000). AID 588855; also: potency is read from the fitted curve at half-maximal effect; % is scaled to controls: 0 for no effect and ±100 for the full control effect; nearly all actives have a fitted effect of over 65% in size
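GFP signal (ex488/em500-530) from TGF-beta-stimulated HEPG2 CAGA-GFP cells, 500 pg/mL final, 18 h at 37 degrees C in DMEM plus 1% FBS, normalized to unstimulated and DMSO-stimulated controls.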
HepG2 tox: kills HepG2 cells in TGF-b inhibitor counter-screen; Potency, µM (titrated, usually from 46.1 µM), inactives show top-dose activity change, negative = cytotoxicity, usual class: cytotoxic; HepG2 CAGA-GFP viability, ATP luminescence, 18 h; actives 0.76% (n = 410,000); also: potency is read from the fitted curve at half-maximal effect
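CellTiter-Glo luminescence gave cytotoxicity after 18 hours at 37 degrees C. The cells were HepG2 CAGA-GFP in 1% FBS DMEM, stimulated with 500 pg/mL TGF-beta after compound addition. %Activity was normalised to no-cell wells (complete cell-killing) and DMSO (no toxicity), and curves were fitted and classified.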
S-ASM inh: human S-ASM enzyme inhibition; P17405; placental ASM, HMU-PC fluorogenic substrate, 60 min; Potency, µM (doses to about 57.5 µM), without a hit: at the top dose activity change, negative = inhibition, usual class: inhibitors; actives 0.006% (n = 340,000); also: potency is read from the fitted curve at half-maximal effect
Target sequence (P17405 47-631 limits assumed): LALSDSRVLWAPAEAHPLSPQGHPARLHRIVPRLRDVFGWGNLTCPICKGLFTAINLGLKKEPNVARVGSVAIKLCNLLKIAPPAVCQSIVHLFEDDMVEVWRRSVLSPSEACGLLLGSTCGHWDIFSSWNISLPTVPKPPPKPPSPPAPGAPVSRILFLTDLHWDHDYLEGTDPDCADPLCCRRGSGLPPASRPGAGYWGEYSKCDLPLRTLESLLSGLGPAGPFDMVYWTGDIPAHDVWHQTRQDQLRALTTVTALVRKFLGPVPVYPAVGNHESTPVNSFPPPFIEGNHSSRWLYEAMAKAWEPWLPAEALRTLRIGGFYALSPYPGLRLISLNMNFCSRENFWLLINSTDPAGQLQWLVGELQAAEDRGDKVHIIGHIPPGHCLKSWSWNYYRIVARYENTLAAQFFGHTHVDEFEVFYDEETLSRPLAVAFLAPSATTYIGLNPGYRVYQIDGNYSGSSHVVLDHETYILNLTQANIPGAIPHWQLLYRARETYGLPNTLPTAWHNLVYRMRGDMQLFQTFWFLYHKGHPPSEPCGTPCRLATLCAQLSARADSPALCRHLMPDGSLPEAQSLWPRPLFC
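Human placenta-derived ASM preincubated with compound 10 min at room temperature, then reacted with 9 uM (final) fluorogenic HMU-PC substrate for 60 min at 37 C. Stop solution raises pH to 10; fluorescence read at Ex 386/Em 447 nm.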
* hit, by the source's call; ? = inconclusive; · = no result given; [ ] = another dose, or the depositor's remark. Only some compounds are listed: those with a hit (about 19% of all), similar ones and a draw of the others. Unless noted, calls follow the shape of the dose curve; as a rule, active = well fitted curve in the direction sought with a large enough effect; inconclusive = small, poorly fitted or top-dose-only effect, or another doubt; inactive = no such curve, though single readings can be large; an effect the other way counts as inactive or inconclusive.

SMILES | DT40 TDP1 no CPT | DT40 TDP1 CPT | IL-1B inflam inh | TGFb inhibitor | HepG2 tox | S-ASM inh
COc1ccc(CCN(C(=O)c2snc(C(N)=O)c2N)C(C)C(=O)NC2CCCCC2)cc1OC (configuration not stated) | ? | -19% | -19 | 7% | 1% | 87%
Cc1csc(N(C(=O)c2cccc(S(=O)(=O)N(C)C)c2)c2ccccc2)n1 | ? | 15µM* | -14 | ? | -37% | 3%
CC(=O)Nc1ccc(CN2CCC2(C)C(=O)NC2CCN(Cc3ccccc3)CC2)cc1 (configuration not stated) | -7% | -21% | -10 | 5% | 1% | ·
CC(=O)c1cccc(NC(=O)c2cccc3c(-c4cccc(C(N)=O)c4)coc23)c1 | 12µM* | 9.2µM* | 0 | -5% | -5% | ·
Cc1ccc(OCC(=O)N2CCN(c3nnc(-c4ccc(C)cc4)c4ccccc34)CC2)cc1 | 23µM* | 16µM* | -87* | ? | -28% | -18%
Cc1ccc(C)n1N1C(=O)/C(=C\c2ccc(Cl)cc2)SC1=S | ? | ? | -91* | -19% | -31% | -13%
CC1=C(C(=O)Nc2cccc(C(=O)NC(C)c3ccccc3)c2)SCCO1 (configuration not stated) | 16µM* | ? | -10 | 1% | -2% | 2%
CCOC(=O)C(=O)c1c(-c2ccccc2)nc2ccccn12 | ? | ? | 0 | 0% | -14% | -5%
CC(=O)C(C(c1ccccc1)N1CCOCC1)N1CCOCC1 (configuration not stated) | 18µM* | ? | -3 | 5% | -14% | 2%
O=C(Nc1ccccc1C(F)(F)F)c1ccc2oc(=O)c(S(=O)(=O)c3ccc(F)cc3)cc2c1 | -23% | -24% | · | ? | -50% | ·
CCN(Cc1ccccc1)C(=O)/C=C/c1ccccc1[N+](=O)[O-] | ? | 16µM* | 0 | 0% | 4% | 1%
COc1ccc(N2CCN(c3ccc(S(=O)(=O)N(C(C)C)C(C)C)cn3)CC2)cc1 | 7.3µM* | 4.6µM* | 6 | -3% | -13% | -5%
CCN(CC)S(=O)(=O)c1cccc(NC(=O)/C=C/c2cccc([N+](=O)[O-])c2)c1 | 29µM* | ? | 17 | ? | -11% | -10%
COc1ccccc1N1CCN(C(=O)c2ccc(S(=O)(=O)N3CCCC3)cc2)CC1 | 16µM* | ? | 4 | -5% | -1% | 2%
Clc1ccc(OCc2nc3ccccc3[nH]2)cc1 | ? | 4% | -51* | 14% | 0% | 4%
COc1ccc(-n2c3c(c(=O)[nH]c2=O)C(NC(=O)c2ccccc2Cl)(C(F)(F)F)C(=O)N3)cc1 (configuration not stated) | 1% | 15% | · | -1% | -37% | ·
Clc1ccc(OCc2cn3ccccc3n2)c2ncccc12 | 16µM* | 15µM* | -61* | 10% | 0% | -1%
COc1ccc(OC)c(Nc2cc3ccccc3c(=O)[nH]2)c1 | 1.8µM* | 1.3µM* | 63 | -19% | -38% | 54%
O=C1c2cccc3cccc(c23)C(=O)C1(O)O | 2.3µM* | 1µM* | -94* | ? | 2% | -5%
COc1ccccc1CCNC(=O)Cc1c(C)c2cc(Cl)c(O)cc2oc1=O | -29% | -27% | · | 2% | -4% | ·
O=C(c1ccccc1)N1N=C(c2ccco2)CC1c1cccs1 (configuration not stated) | 21µM* | ? | -14 | -19% | -31% | 0%
Cc1cc(C)nc(Nc2ccc(Cl)cc2C)n1 | ? | 4% | 15 | -1% | 0% | 0%
CCCn1c(CCC(=O)Nc2cc(Cl)c(OC)cc2OC)nc2cccnc21 | 16µM* | ? | · | -5% | -6% | ·
CCCCNC(=O)C(C#N)c1nc2ccccc2nc1N1CCN(Cc2ccc3c(c2)OCO3)CC1 (configuration not stated) | -7% | -6% | 0 | 17% | 1% | 12%
CCc1nc2nc(C)c(NS(=O)(=O)c3ccc(C(C)(C)C)cc3)c(=O)n2[nH]1 | 2% | 7% | · | 4% | 2% | ·
SMILES | DT40 TDP1 no CPT | DT40 TDP1 CPT | IL-1B inflam inh | TGFb inhibitor | HepG2 tox | S-ASM inh
CCCCN(Cc1ccccc1)S(=O)(=O)c1cc(Br)cc2c1N(C(C)=O)CC2 | ? | ? | · | -20% | -100% | ·
Cc1ccc(-c2nc3n(n2)Cc2ccccc2-3)cc1 | ? | ? | -20 | -24% | -54% | 3%
CCNc1ccc(-c2nc(-c3ccccn3)no2)cc1[N+](=O)[O-] | -5% | -5% | · | -25% | -29% | ·
Cc1ccc(CNC(=O)c2ccc(N3CCC4(CC3)CC(c3ccccc3)=NO4)c(NC(=O)c3ccccc3)c2)cc1 | -21% | -36% | -21 | -4% | 3% | 0%
COc1ccc(-c2cc3nc(C)c(CCC(=O)Nc4cccc(C(F)(F)F)c4)c(C)n3n2)c(OC)c1 | -27% | -1% | · | ? | -9% | ·
COc1ccccc1C1CCN(C(=O)c2ccc(C(C)(C)C)cc2)CC1 | 16µM* | ? | -92* | 13µM* | -58% | 0%
COc1cc(OC)c(OC)cc1/C=C/C(=O)OCC(=O)Nc1c(C)n(C)n(-c2ccccc2)c1=O | 1µM* | ? | -15 | 15% | -17% | 448%
O=S(=O)(c1ccccc1)c1nnn2c1nc(Nc1ccccc1)c1cc(Cl)ccc12 | ? | ? | · | 8% | -13% | ·
Cc1ccc(OCCn2cc(C(=O)O)c3ccccc32)cc1 | -4% | 5% | -7 | 7% | -10% | 2%
COc1ccc(NC(=O)COC(=O)CNC(=O)COc2ccccc2)cc1OC | ? | -16% | 0 | 0% | -3% | 5%
Cc1ccc(-c2ccccc2NC(=O)CS(=O)CC(=O)Nc2ccc(C)c(Cl)c2)o1 (configuration not stated) | ? | ? | -77* | 3% | -13% | -9%
CC(=O)N1CCN(C(=O)COC(=O)/C=C/c2ccccc2[N+](=O)[O-])CC1 | 3% | -20% | 9 | 9% | 4% | 3%
O=C(O)CCC(=O)N1CCN(Cc2ccc3c(c2)OCO3)CC1 | -1% | 0% | 3 | 15% | -4% | 0%
Cc1ccc(Cc2c(C)nc3nc(SCC(=O)NCCCN4CCCCC4)nn3c2C)cc1 | -15% | 3% | -62* | 9% | -12% | 2%
CN(CC(=O)Nc1cccc(F)c1)C(=O)/C=C/c1ccc(Br)s1 | -29% | ? | -29 | -7% | -8% | 5%
CCc1ccccc1NC(=O)Cn1c(=O)n(Cc2ccc3c(c2)OCO3)c(=O)c2ccc(C(=O)NC3CCCCC3)cc21 | ? | 1.8µM* | · | 26% | -54% | ·
COc1ccc(-c2ccc3c(c2)S(=O)(=O)c2cccc(C(=O)NCc4cc(C)oc4C(F)(F)F)c2C3=O)cc1OC | ? | ? | 3 | 13% | 7% | -6%
CCOc1ccc(OCC(=O)Nc2ccc(N3CCCCC3)cc2)cc1 | -10% | -2% | -4 | -5% | -18% | -1%
